Results reported in PubChem BioAssay.
Results with a measured potency or affinity are listed apart. Inconclusive results are not listed.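 How the source made its calls: active means falling signal with fitted half-maximal potency no higher than twice the top valid tested dose; inconclusive means poor fit quality, or flat fit spanning -70% to -30%; inactive means potency over limit, rising signal, or flat fit inside 30%.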

test: Cryptococcus neoformans growth inhibition, dose response, Alamar Blue, cherry-picks (AID 686998); settings: 24 h; series mostly up to 35 µM; activity change, negative = inhibition: at the top concentration

Activity change, negative = inhibition, inactive:
O=C([C@@H]1[C@@H](CO)[C@@H]2Cn3c(cccc3=O)[C@H]1N2Cc1cccc(Cl)c1)N1CCOCC1 -22.3%, CC(=O)NC[C@H]1[C@@H](c2ccc(C3=CCCC3)cc2)[C@@H](CO)N1C(=O)NC(C)C -17.4%, CCC(C)(C(=O)NC1CCCC1)N(C(C)=O)c1ccc(C)cc1 (configuration not stated) -17.6%, CC(C)NC(=O)N(C)C[C@@H]1OCCCC[C@@H](C)Oc2ccc(NC(=O)c3ccccc3)cc2C(=O)N([C@H](C)CO)C[C@H]1C -35.9%, Cc1noc(C)c1NC(=O)N(C)C[C@@H]1Oc2ccc(NC(=O)C3CC3)cc2CC(=O)N([C@H](C)CO)C[C@@H]1C -35.3%, CCCN(C)C[C@@H]1OCCCC[C@H](C)Oc2ccc(NS(=O)(=O)c3ccc(C)cc3)cc2C(=O)N([C@H](C)CO)C[C@@H]1C -0.516%, COCC(=O)Nc1ccc2c(c1)OC[C@@H](C)N(C(=O)Cc1cccnc1)C[C@H](C)[C@@H](OC)CN(C)C2=O 4.16%, C[C@@H]1CCCCO[C@@H](CN(C)Cc2ccncc2)[C@@H](C)CN([C@@H](C)CO)C(=O)c2cc(NC(=O)c3ccncc3)ccc2O1 25% [at 30 µM], Cc1ccc(NC(=O)C2(C)CCCN2CC(C)C)cc1C (configuration not stated) 21.9% [at 56 µM], COCCNC(=O)C[C@@H]1CC[C@H]2[C@@H](COC[C@H](O)CN2Cc2cccc(-c3ccncc3)c2)O1 -16.7%, O=S(=O)(NC[C@@H]1[C@@H](c2ccccc2)[C@H](CO)N1CC1CC1)c1ccccc1 30.8%, C[C@H]1CN([C@@H](C)CO)C(=O)Cc2cc(NS(=O)(=O)c3ccc(F)cc3)ccc2O[C@@H]1CN(C)S(=O)(=O)c1ccc(F)cc1 40.2%
